Measurements: PubChem BioAssay (NCATS)
Records with an inconclusive call do not appear. Values without a mark were called inactive. Calls of active or inactive are those of the source. The call rests on the fitted dose curve; in most records, active means well fitted curve in the direction sought with a large enough effect; inconclusive means small, poorly fitted or top-dose-only effect, or another doubt; inactive means no such curve, though single readings can be large; an effect the other way counts as inactive or inconclusive.

The molecules below were run against Tumor susceptibility gene 101 protein (Homo sapiens) (UniProt Q99816) (assay: qHTS Assay for Iinhibitors of HIV-1 Budding by Blocking the Interaction of PTAP/TSG101: Hit Validation (AID 651600; further: nearly all actives have a fitted effect of over 70% in size; on activity change, negative = inhibition: on the % scale 0 is the no-effect control and ±100 the full control effect)). Conditions: PTAP peptide/TSG101 UEV interaction, biochemical assay; series mostly up to 57.5 µM; activity change, negative = inhibition: at the top concentration.
Procedure, shortened: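 Compounds are added to the Tsg101 binding domain (10 uM final) in pH 7.5 HEPES buffer. FITC-PTAP peptide follows at 50 nM final. After 20 min at r.t., polarized FITC emission is measured.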
Potency means the concentration at half of the fitted maximal effect.

Chain of Tumor susceptibility gene 101 protein (Homo sapiens) (Q99816 whole entry, looked up, the tested form may be a part): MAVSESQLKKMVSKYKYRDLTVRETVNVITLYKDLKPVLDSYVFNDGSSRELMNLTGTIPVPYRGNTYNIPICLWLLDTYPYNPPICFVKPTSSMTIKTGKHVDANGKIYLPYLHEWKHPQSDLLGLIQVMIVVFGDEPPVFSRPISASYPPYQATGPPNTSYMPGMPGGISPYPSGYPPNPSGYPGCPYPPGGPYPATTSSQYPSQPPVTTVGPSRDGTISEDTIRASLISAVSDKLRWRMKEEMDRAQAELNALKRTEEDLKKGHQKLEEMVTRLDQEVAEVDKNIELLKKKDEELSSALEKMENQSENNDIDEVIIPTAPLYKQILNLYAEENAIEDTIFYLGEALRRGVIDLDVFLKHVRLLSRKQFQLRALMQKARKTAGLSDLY

| Compound | activity change, negative = inhibition | Potency |
| --- | --- | --- |
| CCN(CC)C1=CC2=CC(=C(C#N)C#N)CCC2CC1 (stereo not drawn) | 68.4% |  |
| CCCCN(C)C1=CC2=CC(=C(C#N)C#N)CCC2CC1 (stereo not drawn) | 74.8% |  |
| CN1/C(=C\C=C2/C(=O)Oc3ccccc3C2=O)C(C)(C)c2ccccc21 | -78.5% |  |
| CC(=O)OCCn1c2nc(=O)[nH]c(=O)c-2nc2cc(C)c(C)cc21 |  | 0.919 µM (active) |

What follows are molecules tested against Rap guanine nucleotide exchange factor 4 (Homo sapiens) (UniProt Q8WZA2) (assay: Confirmatory qHTS for agonist of cAMP-regulated guanine nucleotide exchange factor 4 (EPAC2) (AID 1645884;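 further: nucleotide exchange releases bodipy-GDP from Rap1 and this lowers its fluorescence; nearly all actives have a fitted effect of over 65% in size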)). Conditions: EPAC2 GEF activity, Rap1B-BODIPY-GDP fluorescence; series mostly up to 154 µM; activation: at the top concentration.
Chain of Rap guanine nucleotide exchange factor 4 (Homo sapiens) (Q8WZA2 whole entry, looked up): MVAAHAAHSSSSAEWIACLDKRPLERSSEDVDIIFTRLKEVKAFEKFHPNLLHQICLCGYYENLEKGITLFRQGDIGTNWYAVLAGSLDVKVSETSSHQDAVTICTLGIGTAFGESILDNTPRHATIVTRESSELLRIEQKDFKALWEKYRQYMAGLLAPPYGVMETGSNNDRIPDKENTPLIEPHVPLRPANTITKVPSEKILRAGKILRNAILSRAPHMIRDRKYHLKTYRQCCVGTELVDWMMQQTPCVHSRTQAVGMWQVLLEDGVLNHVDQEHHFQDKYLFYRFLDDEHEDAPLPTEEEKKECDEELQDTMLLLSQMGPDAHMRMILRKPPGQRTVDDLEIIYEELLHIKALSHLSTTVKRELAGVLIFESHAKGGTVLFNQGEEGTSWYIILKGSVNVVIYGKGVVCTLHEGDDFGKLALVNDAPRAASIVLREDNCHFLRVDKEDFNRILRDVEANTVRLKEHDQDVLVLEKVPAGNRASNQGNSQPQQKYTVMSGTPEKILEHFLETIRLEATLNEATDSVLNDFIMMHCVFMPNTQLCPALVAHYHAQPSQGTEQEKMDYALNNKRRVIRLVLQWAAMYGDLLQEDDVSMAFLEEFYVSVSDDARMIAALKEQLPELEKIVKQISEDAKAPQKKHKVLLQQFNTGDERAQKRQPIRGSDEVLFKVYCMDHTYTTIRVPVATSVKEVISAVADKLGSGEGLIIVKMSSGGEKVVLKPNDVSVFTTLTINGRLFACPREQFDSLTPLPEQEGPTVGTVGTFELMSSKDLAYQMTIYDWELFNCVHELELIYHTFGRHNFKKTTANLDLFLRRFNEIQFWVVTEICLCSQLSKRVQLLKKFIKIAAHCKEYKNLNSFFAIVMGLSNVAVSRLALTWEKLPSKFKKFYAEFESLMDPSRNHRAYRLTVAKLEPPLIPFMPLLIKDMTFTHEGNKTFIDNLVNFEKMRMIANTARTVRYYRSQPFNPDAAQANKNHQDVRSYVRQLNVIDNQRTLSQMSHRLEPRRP

| Compound | Potency |
| --- | --- |
| CCN(CC)C1=CC2=CC(=C(C#N)C#N)CCC2CC1 (stereo not drawn) | 112 µM (active) |
| CCCCN(C)C1=CC2=CC(=C(C#N)C#N)CCC2CC1 (stereo not drawn) | 126 µM (active) |
| CCN(CC)CCCC(C)n1c2nc(=O)[nH]c(=O)c-2nc2cc(Cl)ccc21 (stereo not drawn) | 100 µM (active) |
| CC(=O)OCCn1c2nc(=O)[nH]c(=O)c-2nc2cc(C)c(C)cc21 | 100 µM (active) |

What follows are molecules tested against Rap guanine nucleotide exchange factor 4 (Homo sapiens) (UniProt Q8WZA2) (assay: Confirmatory qHTS for antagonist of cAMP-regulated guanine nucleotide exchange factor 4 (EPAC2) (AID 1645885; further: nearly all actives have a fitted effect of over 25% in size; on activity change, negative = inhibition: on the % scale 0 is the no-effect control and ±100 the full control effect)). Conditions: EPAC2 Rap1B-BODIPY-GDP exchange fluorescence, biochemical; series mostly up to 12.7 µM; activity change, negative = inhibition: at the top concentration; outcome: at the top concentration.

| Compound | activity change, negative = inhibition | Potency | outcome |
| --- | --- | --- | --- |
| COc1ccc(/C=C/C(=O)c2cccs2)c(OC)c1 | -11.6% [at 114 µM] |  |  |
| Cc1c(CCC(=O)O)c(=O)oc2c(C)c3occ(-c4ccc(Br)cc4)c3cc12 | -37.1% [at 114 µM] |  |  |
| COc1ccc(O)c(C(c2c(C)[nH][nH]c2=O)c2c(C)[nH][nH]c2=O)c1 |  | 75.7 µM (active) |  |
| Oc1ccc(Cl)cc1CNc1cccc2cccnc12 | 28.3% [at 114 µM] |  |  |
| Cn1cc(-c2cnc3c(NC=O)cc(-c4cccc(C(F)(F)F)c4)cn23)cn1 | 36.9% [at 114 µM] |  |  |
| COC(=O)C(C)Sc1nc2ccsc2c(=O)n1Cc1ccccc1 (stereo not drawn) |  | 26.9 µM (active) |  |
| O=C(c1cc(Cl)ccc1Cl)N1CCc2ccccc21 |  | 33.8 µM (active) |  |
| O=S(=O)(c1ccc2[nH]c3c(c2c1)CCCC3)N1CCCCC1 |  |  | inactive |
| S=C(Nc1ccc2nsnc2c1)NC1CCCCC1 | -27.9% [at 114 µM] |  |  |
| CC1CCN(c2ccc3c(c2)S(=O)(=O)c2cccc(C(=O)NC[C@@H]4CCCO4)c2C3=O)CC1 | -24% [at 114 µM] |  |  |
